Data taken from PubChem BioAssay AID624126 (The Scripps Research Institute Molecular Screening Center, 2012).
The campaign covered roughly 360,000 compounds. About 1,400 (0.39%) were called active. The full list was thinned out, with actives kept by preference. A number with no mark means an inactive call.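 Rule for the calls: active = activation above its plate's cutoff, the mean activation of sample wells plus 3 SD; inactive = the rest.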

These compounds were tested against Muscarinic acetylcholine receptor M4 (Homo sapiens) (UniProt P08173) (assay: human M4 muscarinic receptor positive allosteric modulators, primary screen, CHO-K1 cells, Fluo-8 calcium fluorescence (AID 624126)). Details: CHO-K1 hM4/Gqi5, Fluo-8 calcium fluorescence, ACh EC20; at 3 µM; hits give high values; 0% = ACh EC20, 100% = maximal ACh.
Chain of Muscarinic acetylcholine receptor M4 (Homo sapiens) (P08173 whole entry, looked up): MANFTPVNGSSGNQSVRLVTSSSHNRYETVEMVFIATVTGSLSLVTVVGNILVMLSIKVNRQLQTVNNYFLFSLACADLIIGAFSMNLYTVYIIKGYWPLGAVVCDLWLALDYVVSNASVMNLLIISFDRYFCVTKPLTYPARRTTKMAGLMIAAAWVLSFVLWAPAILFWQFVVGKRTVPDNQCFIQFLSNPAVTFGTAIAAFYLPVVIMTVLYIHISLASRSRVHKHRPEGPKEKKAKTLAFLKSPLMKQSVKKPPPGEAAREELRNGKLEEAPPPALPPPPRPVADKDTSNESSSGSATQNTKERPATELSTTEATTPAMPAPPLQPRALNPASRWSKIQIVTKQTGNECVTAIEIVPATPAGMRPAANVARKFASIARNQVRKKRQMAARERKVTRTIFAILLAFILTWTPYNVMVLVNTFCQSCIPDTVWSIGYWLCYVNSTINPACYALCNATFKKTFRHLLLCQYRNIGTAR
`CC(C)N=C1CCCC1C(=S)SSC(=S)C1CCCC1=NC(C)C` (centres undefined) gave an activation of 7.38%. `CCOC(=O)c1c(CN(C)C)n(-c2ccccc2)c2cc(Br)c(O)cc12` was tested, and the activation was 1.89%. Compound `Cc1ccn2cc(-c3nonc3C)cc2c1` has an activation of 3.14%. `Cc1ccc2cccc(O)c2[n+]1[O-]` gave an activation of 16.2%. With `Cc1ccccc1NC(=O)CCOc1ccccc1` the activation was 15.2% (active). Work on `O=[N+]([O-])c1ccc2[nH]c3c(c2c1)CCCC3O` (centres undefined) yielded an activation of 6.6%. In the case of `Cc1ccc(C(c2sc3nc(C)nn3c2O)N2CCN(c3ccccc3)CC2)cc1` (centres undefined), the activation is reported as 4.41%. Compound `O=C(c1ccc(S(=O)(=O)NCc2ccco2)cc1)N1CCN(c2ccccc2)CC1` has an activation of 18.3%. In the case of `CC(=O)NC(NC(=S)Nc1c(C)n(C)n(-c2ccccc2)c1=O)C(Cl)(Cl)Cl` (centres undefined), the activation is reported as -1.16%. `CCOC(=O)CNC(=O)CSc1ccc2nnc(-c3cccnc3)n2n1` gave an activation of -1.25%. In the case of `CN1CCN(S(=O)(=O)c2cccc(C(=O)Nc3cccc(S(N)(=O)=O)c3)c2)CC1`, the activation is reported as -0.95%. Compound `C=CCC1(CC=C)CCCN1C(=O)CC1C(=O)NCCN1Cc1ccccc1OC` (centres undefined) has an activation of 9.2%. With `O=C(CSc1nnc(-c2c[nH]c3ccccc23)n1-c1ccc(F)cc1)NCc1ccco1` the activation was 32.8% (active). Compound `Cc1cc(C)c(S(=O)(=O)NCCCN2CCOCC2)cc1Br` has an activation of -4.24%. For `CCN1C(=O)c2cccc3c(S(=O)(=O)Nc4ccccc4O)ccc1c23`, the activation was 17.5% (active). For `Cc1ccc(S(=O)(=O)N2CCCCC2)cc1C(=O)N1CCN(CCO)CC1`, the activation was 7.4%. Compound `O=C(O)CCn1cc(/C=C/C(=O)c2ccc(Cl)cc2)c(-c2cccc(Br)c2)n1` has an activation of -5.08%. For `Cc1ccc(S(=O)(=O)N2CCN(C(=O)CSc3cc(C)ccc3C)CC2)c(C)c1`, the activation was 18.8% (active). Work on `Cn1c(-c2ccc(C(=O)c3ccccc3)s2)nc2ccccc21` yielded an activation of 0.98%. For `Cc1cc2[nH]ncc2cc1NC(=S)NC(=O)c1ccccc1`, the activation was 31.9% (active). For `O=C(NCCNc1ccccc1[N+](=O)[O-])c1ccccc1F`, the activation was -0.9%. With `CC(NS(=O)(=O)c1ccc(OCC(=O)N2CCCC2)cc1)c1ccccc1` (centres undefined) the activation was 1.05%. In the case of `CC(C)(C)CC(=O)Nc1nnc(SCC(=O)NCc2cccs2)s1`, the activation is reported as -0.98%. For `Cc1sc2ncnc(N3CCC(C(=O)Nc4ccc(F)cc4Cl)CC3)c2c1C`, the activation was 45% (active). With `COC(=O)c1scc(S(=O)(=O)C(C)(C)C)c1-n1cccc1` the activation was -11.5%. `CCc1cc(C(=O)Nc2nnc(C3CC3)s2)sc1C` was tested, and the activation was 6.5%. With `CC1(C(=O)NCc2ccc3c(c2)OCO3)CCN1C(=O)Cc1cccs1` (centres undefined) the activation was 3.27%. For `CCCc1cc(=O)[nH]c(SCC(=O)N2CCN(S(=O)(=O)c3ccc(C)cc3C)CC2)n1`, the activation was -1.77%. Compound `CC1COc2ccccc2N1C(=O)c1cccnc1Cl` (centres undefined) has an activation of -13.4%. For `CCCCCN(C(=O)CCC(=O)OCC(=O)NC1CCC(C)CC1)c1c(N)n(CCCC)c(=O)[nH]c1=O` (centres undefined), the activation was 9.55%. For `Cc1ccc(N(C(=O)c2ccc(CN3CCOCC3)o2)C(C(=O)NCCC(C)C)c2cccs2)c(C)c1` (centres undefined), the activation was 9.68%. With `O=S(=O)(Nc1ncccn1)c1ccc(NS(=O)(=O)c2cccc(Cl)c2Cl)cc1` the activation was 3.83%. For `COCCNc1ncnc2c1ncn2[C@H]1CN(CCN2CCOCC2)C[C@@H](CO)O1`, the activation was -3.76%. `NC(=S)Nc1c(Cl)cccc1Cl` was tested, and the activation was 43.9% (active). With `Cc1cc(NC(=O)C(C)SCC(=O)Nc2cccc(S(=O)(=O)N3CCCCCC3)c2)no1` (centres undefined) the activation was -6.44%. `CCC(C)N(C(=O)CSc1ncnc2c1cnn2-c1ccccc1)C1CCS(=O)(=O)C1` (centres undefined) was tested, and the activation was -4.86%. `CCCCCCn1cc(C(=O)O)c(=O)c2cc(F)c(N3CCCCC3)cc21` was tested, and the activation was -1.05%. `CCN1CN(Cc2ccccc2)CNC1=S` was tested, and the activation was 10.7%. In the case of `COc1ccc(-c2c(NC(=O)c3ccco3)oc3ccc(Cl)cc3c2=O)cc1`, the activation is reported as 11.2%. Work on `Cc1sc2ncnc(N3CCC(C(=O)Nc4nc5ccc(Cl)cc5s4)CC3)c2c1C` yielded an activation of 7.24%. For `Cc1cc(C)nc(NC(=O)c2cccc([N+](=O)[O-])c2)c1`, the activation was 31.6% (active). `Cc1cccc(C(C)C)c1NC(=O)COC(=O)C1CC(=O)N(Cc2ccccc2)C1` (centres undefined) showed an activation of 1.78%. `CC(C)Cn1c(N)c(C(=O)COC(=O)CN2C(=O)C3CC=CCC3C2=O)c(=O)n(C)c1=O` (centres undefined) gave an activation of -2.93%. For `CCc1ccc(NC(=O)CSc2nnc(-c3cnccn3)n2Cc2ccco2)cc1`, the activation was -2.71%. For `O=C(CCS(=O)(=O)c1ccccc1)NC1CCCC1`, the activation was 2.49%. `O=C1C=C(c2ccc(Cl)cc2)C(=O)N1Nc1ccccc1` showed an activation of -7.82%. With `Cc1sc2ncnc(N3CCC(C(=O)NNC(=O)c4ccc(F)cc4)CC3)c2c1C` the activation was -3.74%. Compound `COCCCNC(=O)Cn1cc(/C=C(\C#N)C(=O)N2CCN(c3ccccc3)CC2)c2ccccc21` has an activation of 6.26%. `CCCn1nc(NS(=O)(=O)c2ccccc2)c2cc3cc(C)ccc3nc21` was tested, and the activation was 9.07%. In the case of `Cc1ccc(SCC2=NNC(=O)C2)cc1`, the activation is reported as -0.52%. For `Cc1[nH]c2c(C(=O)N3CCCC(CCC(=O)NCc4ccccc4F)C3)cccc2c1C` (centres undefined), the activation was -3.21%. In the case of `CC(C)(C)C(=O)Nc1ccc(-c2cn3cccnc3n2)cc1`, the activation is reported as 1.07%. `CCCCOc1ccc(CON(C(C)=O)C(C)=O)cc1Cl` was tested, and the activation was -9.39%. `N#CCSc1ccccc1NC(=O)CN1C(=O)NC(CCc2ccccc2)C1=O` (centres undefined) was tested, and the activation was 1.07%. `O=C(CCNC(=O)c1ccccc1Cl)NN=Cc1ccco1` was tested, and the activation was 3.05%. In the case of `COc1ccc(NC(=O)CCCC2CCCCC2)c(OC)c1`, the activation is reported as 21.1% (active). Compound `Cn1cc(CN2CCCCC2c2ccccn2)c(-c2ccc3c(c2)OCCO3)n1` (centres undefined) has an activation of 5.23%. `O=C1OCC2=C1C(c1ccccc1)CC(=O)N2c1cccc(F)c1` (centres undefined) was tested, and the activation was 11.7%. `CC(C)Oc1ccccc1C(=O)NC(CO)C(=O)O` (centres undefined) gave an activation of 7.23%. Work on `Cc1nnc(SC(C(=O)Nc2cc(Cl)cc(Cl)c2)c2ccccc2)[nH]c1=O` (centres undefined) yielded an activation of -2.22%. In the case of `O=C1CN(C(=O)COC(=O)C2CC(=O)N(Cc3ccco3)C2)c2ccccc2N1` (centres undefined), the activation is reported as 13.2%. `Cc1ccc(C2=CSC3=NS(=O)(=O)CCN23)cc1C` was tested, and the activation was 5.85%. With `Cc1nc2sc(C(c3ccco3)N3CCOCC3)c(O)n2n1` (centres undefined) the activation was 31.4% (active). In the case of `CCOC(=O)[C@]12CCCC=C1N(Cc1ccc3c(c1)OCO3)C(=O)[C@H](CC(=O)NCc1cccs1)C2`, the activation is reported as 23.3% (active). For `CN(CC(=O)NCCc1ccc(S(N)(=O)=O)cc1)CC(=O)Nc1ccc(F)c(F)c1F`, the activation was 0.07%. With `CC(Oc1ccccc1)C(=O)Nc1c2c(nn1-c1ccccc1)CS(=O)C2` (centres undefined) the activation was -0.93%. `CC1CCN(C(=O)c2ccc3c(=O)n4c(nc3c2)CCCCC4)CC1` was tested, and the activation was 14.7% (active). `CC(C#N)(NC(=O)CN1CCN(S(=O)(=O)c2cc(C(F)(F)F)ccc2Cl)CC1)C1CC1` (centres undefined) showed an activation of 0.11%. In the case of `CCCc1cc(=O)[nH]c(SCC(=O)c2c(N)n(CC(C)C)c(=O)n(C)c2=O)n1`, the activation is reported as 25.4% (active). For `CCc1noc(C)c1C(=O)N1CCCC(N2CCN(c3ccc(F)cc3)CC2)C1` (centres undefined), the activation was 20% (active). Work on `COCCn1c(SCC(=O)Nc2ccc3c(c2)CCC3)nc2ccccc2c1=O` yielded an activation of -0.72%. `C[n+]1cccc(C(=O)O)c1` gave an activation of -3.7%. With `C=CCOc1ccc(/C=N/n2cncn2)cc1OC` the activation was 8.05%. `O=C(NCCCn1ccnc1)/C(=C\c1ccccc1F)NC(=O)c1ccccc1` gave an activation of -3.09%. `CCC/C(C)=N\Nc1nc2c(c(=O)n(C)c(=O)n2C)n1C` gave an activation of -1.33%. Compound `COc1ccccc1-n1c(=S)[nH]c2c(sc(=S)n2-c2ccc(C)cc2C)c1=O` has an activation of 2.71%. With `O=c1c2ccccc2nc2n1C1(CCCCC1)Cc1ccccc1-2` the activation was 21.2% (active). `CCOc1cc(C)c(Cl)cc1S(=O)(=O)n1nnc2ccccc21` showed an activation of 6.7%. `CCOc1ccccc1C1NC(=O)NC(C)=C1C(=O)OCc1ccco1` (centres undefined) gave an activation of -5.48%. With `CC(C)c1cccc(C(C)C)c1Nc1cn[nH]c1` the activation was 28.5% (active). For `COc1ccc(NC(=O)CCn2ccnc2)c(OC)c1`, the activation was -8.61%. With `Cn1c(CCN2CCN(c3ccccn3)CC2)nc2cc(NS(=O)(=O)c3ccc(F)cc3)ccc21` the activation was -13.9%. `CCCCN1C(=O)c2ccc(C(=O)Nc3ccc(S(=O)(=O)N(C)C)cc3)cc2C1=O` showed an activation of -10.2%. Work on `O=C(O)C1CCCN1S(=O)(=O)c1ccc2c(c1)CCC2` (centres undefined) yielded an activation of -5.21%. In the case of `CC(C)n1ncc2c(C(=O)N3CCN(Cc4cccs4)CC3)cc(C3CC3)nc21`, the activation is reported as 3.71%. For `Cc1cc(=O)[nH]c(N/N=C/c2ccc3c(c2)OCCO3)n1`, the activation was 31.5% (active). With `Cc1nc2sc(C(=O)c3ccccc3)c(N)c2c2c1CCCC2` the activation was 63% (active). `Cc1cccc2cc3c(N)c(C(=O)N4CCCc5ccccc54)sc3nc12` was tested, and the activation was -7.18%. With `Cc1ccc(C(=O)CN2C(=O)NC3(CCc4ccccc43)C2=O)c(C)c1` (centres undefined) the activation was -0.51%.
